Test system: HepG2
Assay: GSK_TCMDC: Percent inhibition of human HepG2 cell line. Test compounds present at 10uM.
Type: functional

| SMILES | Inhibition |
| --- | --- |
| Fc1ccc(C=NN=c2cc[nH]c3ccc(C(F)(F)F)cc23)cc1 | 22% |
| COc1ccc2nccc([C@@H](O)CN3CCC(NC(=O)C(c4ccsc4)N4CCN(c5ccccc5OC)CC4)CC3)c2c1 (stereo not given in full) | 11% |
| CCCC(C)Nc1nc(C)cc(N[C@@H](CC(C)C)C(=O)NCCc2ccccc2)n1.O=C(O)C(F)(F)F (stereo not given in full) | 9% |
| O=C(O)C(F)(F)F.Oc1ccc(CCCNc2nc(NCc3cccc4ccccc34)nc(N3CCCNCC3)n2)cc1 | 98% |
| O=C1C(C2CCC(c3ccc(Cl)cc3)CC2)=C2OCC3COC2(O3)c2ccccc21 (stereo not given) | 7% |
| Cc1ccc2nc3c(cc(C(=O)NCCc4ccccc4)c(=N)n3CCCOC(C)C)c(=O)n2c1 | 15% |
| CN(C)CCOC(=O)C1(O)CCC2CC1C2(C)C.Cl (stereo not given) | 10% |
| CCCCCc1ccc(NC(=O)Nc2ccc(Cn3ncc(N4CCCNCC4)c(Cl)c3=O)cc2)cc1.O=C(O)C(F)(F)F | 15% |
| CCCCCN1CCCC(NS(=O)(=O)c2ccc(C(=O)Nc3cccc(C(F)(F)F)c3)cc2)C1.O=C(O)C(F)(F)F (stereo not given) | 30% |
| Nc1nc(N)c2c(ccc3c2ccn3Cc2ccc(-c3ccccc3)cc2)n1 | 100% |
| CN(C)CCN(C)Cc1ccc(-c2ccc(NC(=O)c3cccc(Cl)c3)cc2)cc1.O=C(O)C(F)(F)F | 50% |
| Cl.O=C(Nc1ccc2c(c1)CCNCC2)c1ccc(-c2ccc(Cl)cc2)cc1 | 71% |
| COc1ccccc1C1CCN(C2CCC(NC(=O)c3cc4cc(C(C)C)ccc4[nH]3)CC2)CC1 (stereo not given) | 100% |
| COc1ccc(-c2cn3c(C(=O)Nc4ccccc4Cl)c(-c4ccccc4)c4c3n2CCCC4)cc1 | 7% |
| Cc1cnc(NCC2CCCCC2)nc1N[C@@H](CO)C(=O)Nc1ccccc1.O=C(O)C(F)(F)F | 0% |
| NCc1cccc(-c2ccc3ccnc(N)c3c2)c1 | 7% |
| O=[N+]([O-])c1ccc(/C=N/Nc2cc(-c3ccccc3)nc3ccccc23)o1 | 48% |
| CC(C)CCC[C@@H]([C@@H](CC1CCCCC1)C(=O)N[C@@H](CCCCNC(=O)OCc1ccccc1)C(=O)Nc1nccs1)N(O)C=O | 0% |
| CCN1CCN(c2cc(C)c3cc(NC(=O)C=Cc4cccc(OC)c4OC)ccc3n2)CC1 | 18% |
| CCN(CCCN1CCCC1)c1cc(C)nc(Nc2ccc(Cl)cc2)n1.O=C(O)C(=O)O | 5% |

| SMILES | Inhibition |
| --- | --- |
| C=CCOC(=O)N1CCC(CNCc2cccc(-c3cccc(-c4nc5ccccc5[nH]4)c3)c2)C1.O=C(O)C(F)(F)F (stereo not given) | 16% |
| Cc1c(CNCCCNc2nc3ccccc3[nH]2)sc(C(F)F)c1Br.Cl | 9% |
| O=C(O)C(F)(F)F.O=S(=O)(NCCN1CCCC1)c1ccc(-c2cccc(CNC3Cc4ccccc4C3)c2)cc1 | 55% |
| O=C(Nc1ccc(Cl)cc1)c1cc(Cl)cc2nc(C(F)(F)F)[nH]c12 | 87% |
| O=C(Nc1ccc(-n2ccc(C(F)(F)F)n2)cc1)c1cccs1 | 6% |
| Clc1ccc(CNC2CCN(CC3CCCCC3)CC2)cc1.O=C(O)C(F)(F)F | 12% |
| NC1CCCN(Cc2ccc(-c3cccc(-c4nc5cc(F)ccc5[nH]4)c3)cc2)C1.O=C(O)C(F)(F)F (stereo not given) | 54% |
| CC(=O)Nc1ccc(Nc2cc(C)nc(Nc3ccc(NC(C)=O)cc3)n2)cc1 | 4% |
| CCCNCc1ccc(-c2ccc(CN(CCOC)C(=O)c3ccccc3)cc2)nc1.O=C(O)C(F)(F)F | 16% |
| Cc1ccc(C(NC(=O)C2CCCCC2)c2ccc3cccnc3c2O)cc1 (stereo not given) | 69% |
| O=C(Nc1ccc(CCNCCCc2ccccc2)cc1)Nc1ccc(Cl)c(Cl)c1 | 33% |
| O=C(Cc1ccccc1)NC(c1ccco1)c1cc(Cl)c2cccnc2c1O (stereo not given) | 44% |
| CCCNCc1ccc(-c2ccc(CN(CCOC)C(=O)c3ccco3)cc2)nc1.O=C(O)C(F)(F)F | 1% |
| O=C(NC1CCCCC1)N(Cc1cccc(-c2cccc(CNC3CCCC3)c2)c1)C1CCN(Cc2ccccc2)CC1.O=C(O)C(F)(F)F | 64% |
| CN1CCCN(Cc2cccc(-c3cccc(NC(=O)c4ccc(Cl)cc4)c3)c2)CC1.O=C(O)C(F)(F)F | 35% |
| O=C(COc1ccc(Cl)c(Cl)c1)NCCCCCN1CCCN(C(=O)Nc2ccc(Cl)c(Cl)c2)CC1.O=C(O)C(F)(F)F | 29% |
| Cc1ccc(C)c(Cn2ccc3nc(N)nc(N)c32)c1 | 65% |
| COc1ccc(O)c(C(=O)NCCc2ccc(OC)c(-c3ccc(C(C)(C)C)cc3)c2)c1 | 11% |
| c1ccc(COc2ccccc2COc2ccccc2-c2ccc3cccnc3n2)cc1 | 0% |
| COc1ccccc1CNc1nc(Nc2ccccc2C)nc2ccccc12 | 24% |

— ChEMBL document CHEMBL1157539, “Thousands of chemical starting points for antimalarial lead identification” (Nature, 2010)
